Records with an inconclusive call do not appear. Activity calls are given as the source filed them. Rule for the calls: active = hit-call score of the fitted dose curve at least 0.9, where 1 is the maximum; inconclusive = response in the unintended direction; inactive = score below 0.9.

A short description of the experiment: ACEA_ER_AUC_viability: ACEA Biosciences xCELLigence Real-Time Cell Analysis on Estrogen Receptor Agonism for Viability (AID 2283782).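 Note: continuous compound exposure with impedance area under curve over 80 h; hit means loss of impedance signal meaning reduced cell growth or viability.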 The method, boiled down:
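T-47D human breast cells in phenol red-free RPMI1640 with 10% charcoal-stripped FBS were dosed with an 8-point 1:4 dilution series from 100 uM top final concentration, in duplicate. Impedance-based growth was followed for 80 h; AUC analysed versus DMSO.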
As for `OCC(CO)(CO)COCC(CO)(CO)CO`, the molecule was classed as inactive.

For `CC(C)c1cccc(O)c1`, the result was inactive.

For `CC(C#N)(CCC(=O)O)N=NC(C)(C#N)CCC(=O)O` (stereo not drawn), the outcome was inactive.

Consider `CCn1c2ccccc2c2cc(N)ccc21`, for which the result was inactive.

With `CCO[Si](CCCS)(OCC)OCC`, the result was inactive.

On to `Nc1nc2ccc([N+](=O)[O-])cc2s1`, for which the concentration at half-maximal activity (AC50) is 50 µM (active).

Take `O=C(O)Cc1cccc2ccccc12`: the molecule was classed as inactive.

With `Cc1ccc2ccccc2n1`, the molecule was called inactive.

Regarding `CCCCc1ccc(N)cc1`, the call was inactive.

With `c1ccc(CCCc2ccccn2)cc1`, the molecule was called inactive.

With `CC(C)=CCC[C@H](C)CC=O`, the molecule was called inactive.

For the molecule `OC1C(O)C(O)C(O)C(O)C1O` (stereo not drawn), the molecule was classed as inactive.

On to `CC(=O)OCCC(C)CC(C)(C)C` (stereo not drawn), for which the outcome was inactive.

`CCCc1ccccc1O`: the AC50 is 64.2 µM (active).

`O=C[C@H](O)[C@H](O)[C@H](O)CO`: the AC50 was 23.6 µM (active).

On to `CC1COc2ccccc2N1C(=O)C(Cl)Cl` (stereo not drawn), for which the AC50 was 4.69 µM (active).

`CC1=CC(=O)NS(=O)(=O)O1`: the molecule was classed as inactive.

Take `CC1=CCC2C(C1)C2(C)C` (stereo not drawn): the call was inactive.

Take `Cc1ccc(O)c(C(C)(C)C)c1`: the AC50 was 26.2 µM (active).

Consider `CC(=O)Nc1ccccc1O`, for which the molecule was called inactive.

Consider `N#Cc1ccccc1`, for which the molecule was classed as inactive.

Turning to `OCc1cccnc1`, the call was inactive.

Turning to `CC(C)=CCC/C(C)=C/COC=O`, the molecule was classed as inactive.

`CC(=O)Nc1ccc(C)cc1C`: the result was inactive.

`O=C1c2ccccc2C(=O)N1SC1CCCCC1`: the AC50 was 50 µM (active).

For the molecule `CCCC(C)C=O` (stereo not drawn), the AC50 was 20.8 µM (active).

Turning to `CCCCCCCCCCCCCCCCCC(=O)OCC(CC)CCCC` (stereo not drawn), the molecule was classed as inactive.

Consider `CCCC(=O)c1cc(O)c(O)cc1O`, for which the outcome was inactive.

For `CC(=O)C=CC1=C(C)CCCC1(C)C`, the result was inactive.

With `CCCCCCCCCC=O`, the call was inactive.

For `NCCOCCO`, the molecule was classed as inactive.

Regarding `C=C(C)C1CCC(C)CC1O` (stereo not drawn), the AC50 is 50 µM (active).

In the case of `Cc1ccc(C=O)s1`, the AC50 was 50 µM (active).

(Values after PubChem BioAssay (EPA / NIEHS).)
